Assay: inhibition of K1F phage lysis of E. coli UTI89, dose response, capsule biogenesis inhibitor project, strain UTI89, C7 control, set 3 (AID 504675)
Conditions: E. coli UTI89 K1 capsule; OD600, at 100 µM (top of the series); inhibition of phage lysis: at the top concentration;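 active means compound blocking phage killing of bacteria by at least 30% at some tested dose; inactive means the rest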

Inhibition of phage lysis, inactive:
COc1ccc2nc(NC(=O)c3ccc(F)cc3)sc2c1 1%
COc1ccc(C(=O)Nc2nc3ccc(OC)cc3s2)cc1 1%
N=c1n(CCN2CCCC2)c2ccccc2n1CC(O)c1ccc(Cl)c(Cl)c1 (centres undefined) 1%
COc1cccc(-c2cc(C(=O)O)c3ccccc3n2)c1 1%
COc1ccc2nc(NC(=O)c3ccccc3)sc2c1 1%
O=C(O)c1cc(-c2cccc(F)c2)nc2ccccc12 1%
O=C(O)c1cc(-c2ccc(F)cc2)nc2ccccc12 1%
COc1ccc2nc(NC(=O)c3ccccc3OC)sc2c1 1%
COc1cccc(C(=O)Nc2nc3ccc(OC)cc3s2)c1 1%
